Source: PubChem BioAssay
Hits are enriched below; roughly 6.8% of the tested compounds scored in any of these assays.
C_diff_growth: C. difficile growth inhibitors, primary screen, HTS | Clostridium difficile clinical isolate growth, OD600, 24 h; hits give low values | growth activity, negative = inhibition, % at 16 µg/mL (by protocol) | 86,000 compounds, 0.25% hits;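 active means mean growth activity at or below -80% and every replicate also at or below -80%; inconclusive means mean at or below -80% but some replicate above -80%; inactive means mean growth activity above -80%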
Pf_Dd2_growth: P. falciparum Dd2 growth inhibitors, primary screen, SYBR Green fluorescence, single dose replicates; 72 h; hits give low values; activity change, % at 10 µM; 94,000 compounds, 2.3% hits; in the data active means activity change below about -80%; inconclusive means no clear call, values can overlap the other calls
T_cruzi_growth-1: T. cruzi intracellular proliferation inhibitors, primary screen, cell-based, beta-gal Tulahuen parasites, NIH3T3 host, luminescence. T. cruzi beta-gal in NIH3T3, GalScreen luminescence, 90 h. 77,000 compounds, 5.9% hits. AID 624255, 2012. inhibition, % at 8.34 µM;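 active means mean inhibition above about 93%, with at least 55% of replicates each passing it, limit read from the data, passing the limit was not always enough; inconclusive means only one of those two conditions holds; inactive means neither condition holds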
T_cruzi_growth-2: T. cruzi intracellular proliferation inhibitors, confirmation, cell-based, NIH3T3 host, beta-gal parasite, luminescence, cherry-pick | T. cruzi beta-gal in NIH3T3, GalScreen luminescence, 90 h | 5,600 compounds, 72% hits | inhibition, % at 8.35 µM | shares compounds with T_cruzi_growth-1;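 active means mean replicate inhibition above about 95% and at least 55% of replicates individually reaching it, limit read from the data; inconclusive means only one of the two criteria is met; inactive means neither criterion is met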
T_cruzi_growth-3: inhibitors of intracellular T. cruzi replication, confirmation, NIH3T3 host cells, beta-gal parasites, cherry-pick, set 2; shares compounds with T_cruzi_growth-1; T. cruzi beta-gal in NIH3T3, GalScreen luminescence, 90 h; inhibition, % at 2.09 µM; 5,600 compounds, 21% hits; AID 651740, 2012;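 active means mean inhibition above about 95%, with at least 55% of replicates also reaching it, limit read from the data; inconclusive means meets just one of the two conditions; inactive means meets neither condition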
3T3_cytotox: cytotoxicity in mouse NIH/3T3 fibroblasts, confirmation, cytotoxicity control for T. cruzi proliferation inhibitor project, cell-based, cherry-pick, single point. shares compounds with T_cruzi_growth-1. NIH/3T3 viability, CellTiter-Glo ATP luminescence, 90 h. cytotoxicity (signal decrease), % at 8.35 µM. 5,600 compounds, 14% hits;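 active means mean signal decrease across replicates above about 35% based on untreated-well scatter, with enough replicates individually passing, limit read from the data; inconclusive means no rule stated though some were filed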
NIH3T3_tox_2: NIH/3T3 fibroblast cytotoxicity, confirmation, cytotoxicity control, cell-based, cherry-pick, single point, set 2 | shares compounds with T_cruzi_growth-1 | NIH/3T3 viability, CellTiter-Glo ATP luminescence, 90 h | inhibition, % at 24.9 µM | 5,600 compounds, 56% hits | AID 651744, 2012;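 active means mean loss of cell viability signal at or above a set limit, and enough replicates individually reaching it; inconclusive means meets only the mean limit or only the replicate share; inactive means meets neither condition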
Hits are given with their value; – = inactive; ? = inconclusive; · = no result shown.

SMILES C_diff_growth Pf_Dd2_growth T_cruzi_growth-1 T_cruzi_growth-2 T_cruzi_growth-3 3T3_cytotox NIH3T3_tox_2
O=C(C[C@H]1C[C@H]2c3cc(NC(=O)Cc4ccncc4)ccc3O[C@H]2[C@@H](CO)O1)NCc1cccnc1 – – – · · · ·
COc1ccc(CN(C)C[C@@H]2Oc3ccc(NC(=O)CCC(F)(F)F)cc3CC(=O)N([C@H](C)CO)C[C@@H]2C)cc1 – – – · · · ·
CO[C@@H]1CN(C)C(=O)c2ccc(NC(=O)c3nc4ccccc4s3)cc2OC[C@H](C)N(Cc2cncnc2)C[C@@H]1C · – · · · · ·
Cc1noc(C)c1S(=O)(=O)Nc1ccc2c(c1)CC(=O)N([C@H](C)CO)C[C@H](C)[C@@H](CN(C)S(=O)(=O)c1ccc(F)cc1)O2 – – – · · · ·
CC(C)NC(=O)N(C)C[C@@H]1Oc2ccc(NC(=O)CCC(F)(F)F)cc2CC(=O)N([C@H](C)CO)C[C@@H]1C – – · · · · ·
C[C@@H]1CN([C@H](C)CO)C(=O)c2c(c3ccccc3n2C)-c2ccccc2CO[C@@H]1CN(C)Cc1ccc2c(c1)OCCN2C – – · · · · ·
COc1ccc(NC(=O)N(C)C[C@H]2OCCCC[C@@H](C)Oc3ccc(NS(=O)(=O)c4cccs4)cc3C(=O)N([C@@H](C)CO)C[C@H]2C)cc1 – – – · · · ·
C[C@@H]1CCCCO[C@@H](CN(C)Cc2ccc3c(c2)OCO3)[C@H](C)CN([C@@H](C)CO)C(=O)c2cc(NS(=O)(=O)c3cccs3)ccc2O1 – – – · · · ·
C[C@@H]1CCCCO[C@@H](CN(C)Cc2ccccc2)[C@H](C)CN([C@H](C)CO)C(=O)c2cc(NC(=O)c3ccccc3)ccc2O1 – – ? 114 – – 55
CCCN1C[C@@H](C)[C@@H](OC)CN(C)C(=O)c2cc(NC(=O)CC(F)(F)F)ccc2OC[C@@H]1C – – · · · · ·
COc1ccc(CN(C)C[C@H]2Oc3ccc(NS(=O)(=O)c4ccc(C)cc4)cc3CC(=O)N([C@@H](C)CO)C[C@H]2C)cc1 – – · · · · ·
O=C(Nc1cccc(F)c1)N1CC(=O)N2[C@H](CO)[C@@H](c3ccc(-c4ccccc4F)cc3)[C@@H]2C1 – – · · · · ·
C[C@H]1CN([C@@H](C)CO)C(=O)c2cccc(NC(=O)c3ccc(-c4nccs4)cc3)c2O[C@@H]1CN(C)Cc1ccccc1 – – – · · · ·
COc1ccc(C#Cc2ccc([C@H]3[C@@H](CO)N4CCCCN(C(=O)Nc5ccccc5)C[C@@H]34)cc2)cc1 – – 125 111 114 – 30
N#C[C@H]1[C@H](c2ccc(C3=CCCCC3)cc2)[C@@H](CO)N1C(=O)NC1CCCCC1 – – 104 104 – – 77
COc1cccc(-c2ccc([C@H]3[C@@H](CO)N4CCCCN(S(=O)(=O)c5cccs5)C[C@H]34)cc2)c1 – – – · · · ·
C[C@@H]1CCCCO[C@@H](CN(C)Cc2ccc(Cl)c(Cl)c2)[C@H](C)CN([C@@H](C)CO)C(=O)c2cc(NC(=O)Nc3ccc(F)cc3)ccc2O1 · – 104 101 117 – –
CC(C)C#Cc1ccc2c(c1)O[C@@H](CN(C)Cc1ccccc1)[C@@H](C)CN([C@@H](C)CO)S2(=O)=O – – 106 101 – – 103
C[C@@H]1CN([C@@H](C)CO)C(=O)c2cccc(NC(=O)CCCCCC(=O)Nc3ccccc3N)c2O[C@H]1CN(C)S(=O)(=O)c1ccc(Cl)cc1 – – 95.4 – – – –
C[C@@H]1CN([C@@H](C)CO)C(=O)c2cc(NC(=O)Nc3ccccc3)ccc2O[C@@H](C)CCCCO[C@H]1CN(C)Cc1ccc(Cl)c(Cl)c1 · – – · · · ·
Cc1ccccc1-c1ccc([C@@H]2[C@H](CO)N3CCCCN(C(=O)Nc4ccc(F)cc4)C[C@@H]23)cc1 -99 – 103 – 107 117 103
